Results: PubChem BioAssay

Test: Her2 expression decrease, cell viability multiplex – SKBR3 breast tumor cells, AlphaScreen, ATP viability, primary screen (AID 461);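 further: percent of carrier control wells set as 100% viability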
Details: SKBR3 Her2 protein level, 18-24 h, measured here: SKBR3 viability, ATP luminescence, at 10 µM

First: CC[N+](C)(C)c1cccc(O)c1
Second: CCC(NC(C)C)C(O)c1ccc(O)c(O)c1 (stereo not given)
The viability of the first is higher: 97.5% for the first, 87.5% for the second.

Compared with `NC(Cc1ccc(Oc2ccc(O)cc2)cc1)C(=O)O` (stereo not given), `COc1ccc2cc([C@H](C)C(=O)O)ccc2c1` is higher in viability: 92.5% for the first, 93.5% for the second.

Going from `COCCN(C(=O)CCC(=O)Nc1ccccn1)C(C(=O)NC1CCCC1)c1ccc(OC)cc1` (stereo not given) to `COc1ccc(CN(CCN(C)C)c2ccccn2)cc1`, the viability falls from 106% to 91%.

Compared with `Cc1ncc([N+](=O)[O-])n1CC(O)CCl` (stereo not given), `Cc1c(C(=O)O)sc2ncn(C)c(=O)c12` is higher in viability: 99.5% for the first, 106% for the second.

Going from `CCCCOc1ccc(CC(=O)NO)cc1` to `CCOC(=O)c1c(NCc2ccc3c(c2)OCO3)c2ccccc2[nH]c1=O`, the viability falls from 122% to 100%.

Compared with `Nc1ccc2cn[nH]c2c1`, `Nc1nnc(-c2cccc(Cl)c2Cl)c(N)n1` is higher in viability: 100% for the first, 109% for the second.

Compared with `CCC(=NC(C)c1ccccc1)c1c(O)n(C)c(=O)n(C)c1=O` (stereo not given), `CC(=O)C1=C(O)C(=O)N(Cc2cccnc2)C1c1ccccc1` (stereo not given) is higher in viability: 94% for the first, 101% for the second.

`C[C@]12C[C@H](O)[C@H]3[C@@H](CCC4=CC(=O)CC[C@@]43C)[C@@H]1CC[C@@H]2C(=O)CO` and `C[C@]12CC[C@H]3[C@@H](CCC4=CC(=O)CC[C@@]43C)[C@@H]1CC[C@@H]2C(=O)CO` are the same in viability: 106% for the first, 106% for the second.

Compared with `OCCOCCN1CCN(C(c2ccccc2)c2ccc(Cl)cc2)CC1` (stereo not given), `O=S(=O)(c1ccc(OCC(O)CN2CCC(Cc3ccccc3)CC2)cc1)N1CCOCC1` (stereo not given) is higher in viability: 79% for the first, 81.5% for the second.

Going from `Cn1cc(NC(=O)c2cc(NC(=O)c3cc(NC=O)cn3C)cn2C)cc1C(=O)NCCC(=N)N` to `COC(=O)CSc1nc(C)c(C(C)=O)cc1C#N`, the viability falls from 96% to 92%.

Compared with `Cn1c(SCC(=O)N2CCOCC2)nnc1-c1cnccn1`, `Cc1cccc(C)c1NC(=O)C1CCCCN1C` (stereo not given) is lower in viability: 109% for the first, 108% for the second.

First: Cc1cccc(Nc2ccccc2C(=O)O)c1C
Second: C=C(c1cccc2ccccc12)P(=O)(O)O
The viability of the first is lower: 85% for the first, 116% for the second.

Compared with `CCC(NC(C)C)C(O)c1ccc(O)c2[nH]c(=O)ccc12` (stereo not given), `Cn1c(-c2ccccc2)cc(=O)c2ccccc21` is lower in viability: 108% for the first, 98.5% for the second.

Compared with `COc1cc2nc(N3CCN(C(=O)C4CCCO4)CC3)nc(N)c2cc1OC` (stereo not given), `CCn1cc(C(=O)O)c(=O)c2cnc(N3CCNCC3)nc21` is higher in viability: 100% for the first, 108% for the second.

Going from `CN1Cc2c(N)cccc2C(c2ccccc2)C1` (stereo not given) to `O=c1ccc(S(=O)(=O)N2CCC(Cc3ccccc3)CC2)c[nH]1`, the viability rises from 81% to 86%.

First: C[C@H]1C[C@H]2[C@@H]3CCC4=CC(=O)C=C[C@]4(C)[C@@]3(Cl)[C@@H](O)C[C@]2(C)[C@@]1(O)C(=O)CO
Second: CCCC(=O)O[C@]1(C(=O)COC(C)=O)CC[C@H]2[C@@H]3C[C@H](F)C4=CC(=O)C=C[C@]4(C)[C@@]3(F)[C@@H](O)C[C@@]21C
The viability of the first is higher: 110% for the first, 95% for the second.

Going from `C[C@]12CC[C@@H]3c4ccc(O[C@@H]5O[C@H](C(=O)O)[C@@H](O)[C@H](O)[C@H]5O)cc4CC[C@H]3[C@@H]1C[C@@H](O)[C@@H]2O` to `C[C@]12CC[C@@H]3c4ccc(O)cc4CC[C@H]3[C@@H]1CC[C@@H]2OC(=O)CCC(=O)O`, the viability rises from 102% to 118%.

Compared with `O=C(O)CCCCCCC1C(=O)NC(=O)N1CCC(O)C1CCCCC1` (stereo not given), `CCCC(=O)Nc1ncnc2c1ncn2[C@@H]1O[C@@H]2COP(=O)(O)O[C@H]2[C@H]1OC(=O)CCC` is lower in viability: 108% for the first, 102% for the second.

First: O=C(NCC1CCCCN1)c1cc(OCC(F)(F)F)ccc1OCC(F)(F)F (stereo not given)
Second: COc1cc(OC)c(NC(=O)c2ccco2)cc1Cl
The viability of the first is lower: 86% for the first, 121% for the second.

Going from `c1ccc2nc(-c3nc4ccccc4[nH]3)ccc2c1` to `C/C(N)=C(/C#N)C(=O)COC(=O)CCSc1ccccc1`, the viability falls from 104% to 97.5%.
